# Measured values reported in ChEMBL document CHEMBL4513216, “Probing the Open Global Health Chemical Diversity Library for Multistage-Active Starting Points for Next-Generation Antimalarials” (ACS Infect Dis, 2020).
# Hit rate of the full screen: of about 68,000 compounds, about 2,700 (4%) showed an effect of 50% or more. The entries come from a sample that favours strong results as a whole.
# Tested on: Plasmodium berghei
# Assay: Screen against P. berghei liver stage (PbLuc), transformed with Luciferase, at 2uM
# Assay type: functional, HepG2
# Conditions: tested at 2 uM
row,Compound,INHIBITION [%]
1,COc1cccc(-c2cc(C(=O)NCCCn3cnnc3)[nH]n2)c1,-48.78
2,O=C(NCC(=O)N1CCCC1)c1nc(Cc2c(Cl)cccc2Cl)no1,57.4
3,O=C(NC1CC1)[C@@H]1CCO[C@@H]2CCN(CC3CCC3)C[C@H]21,9.98
4,O=C(CCCc1ccccn1)NCC(O)c1c(F)cccc1F (stereo not given),17.98
5,O=c1c2sccc2nc2n1CCN(Cc1ccc(F)c(F)c1)CC2,15.72
6,CC(C)N1CCOC[C@H]1c1nc(-c2ccncc2)c[nH]1,54.56
7,N#Cc1ccsc1N1CCC(Sc2ccncc2)C1=O (stereo not given),35.61
8,Cc1ccc(CN2Cc3c(C(=O)N4CCCC4)nn(C)c3C2)s1,-64.97
9,COc1cccc(C(=O)N2CCCC(CNS(C)(=O)=O)C2)c1 (stereo not given),2.74
10,O=C(NCC1CC1)C1CN(C(=O)c2cccs2)CC12CCOCC2 (stereo not given),-4.92
11,Cc1ccc(CNC(=O)c2ccc(S(=O)(=O)N3C[C@H]4C[C@@H]3CN4)cc2)o1,44.86
12,CN(C)CCCN(CCC#N)C(=O)Nc1ccc2[nH]ccc2c1,-28.09
13,COc1ccc(OCCN2CCC(N3CCNC3=O)CC2)cc1,81.79
14,Cn1cnc2c1CCN(Cc1cccc(OCC(N)=O)c1)C2,3.9
15,CCC(C)N1CCC2(CC1)CN(c1cncnc1)C(=O)CO2 (stereo not given),51.55
16,Cc1n[nH]cc1CNC(C)c1cccc(N2CCCC2=O)c1 (stereo not given),11.31
17,CCc1noc(CNC2CCCN(Cc3noc(C4CC4)n3)C2)n1 (stereo not given),30.29
18,Cc1cc(N2CCC(O)(CN(C)C(=O)CCN)C2)c2cnccc2n1 (stereo not given),-17.65
19,Cc1ccnc(C2(C)CCCN2S(=O)(=O)c2cccnc2)n1 (stereo not given),-0.7
20,Cc1ccc(C)c2c1NC(=O)C2CC(=O)O (stereo not given),42.8
21,O=C1NCCCCC1NC(=O)C1(c2ccccc2)CCOCC1 (stereo not given),-20.35
22,CCOC(C)c1noc(CN(C)C(=O)C2C(C)(C)C2(C)C)n1 (stereo not given),20.14
23,Cc1cc(C)cc(N2CCN(Cc3cccc(CCN)c3)CC2=O)c1,10.92
24,Cc1nn2cc(CCNC(=O)c3cc(C(C)C)no3)nc2s1,11.9
25,COc1cccc(-n2nnc(C(=O)N3CCCC3)c2C)c1,-32.49
26,O=C(NC1CCCC1)O[C@H]1COCCN(c2nc3ccccc3s2)C1,51.26
27,COC(=O)c1ccc(CN(C)C(=O)c2cnsn2)cc1,-18.04

row,Compound,INHIBITION [%]
1,Cc1noc(C)c1-c1cncc(C2CCCN2Cc2cc[nH]n2)n1 (stereo not given),46.98
2,CNC(=O)C(C)CNC(=O)c1coc(COc2cccc(F)c2F)n1 (stereo not given),16.32
3,CN(C)CCOCC1CN(Cc2cccs2)Cc2ccnn2C1 (stereo not given),-85.93
4,N#CCCN(c1ccccc1)S(=O)(=O)CC1CCCCO1 (stereo not given),16.87
5,Nc1nccc(N2CCC(c3cc(Cc4ccccc4)n[nH]3)CC2)n1,56.33
6,COc1cccc2ccc(CN3CCN(c4ccncc4)CC3)nc12,65.42
7,c1cncc(CNc2ccccc2-c2nn[nH]n2)c1,27
8,Cc1ccc(CN2C[C@@H]3COC[C@H](NS(C)(=O)=O)[C@@H]3C2)s1,8.88
9,NC(=O)CN1CCC(C(=O)NCc2nc(-c3ccc(F)cc3)cs2)CC1,14.19
10,C=C(C)Cn1nc(C)c(CN2CCN(C3CCCCC3)C(=O)C2)c1C,-17.01
11,CC(=O)N1CCC(c2cc(Nc3ncccn3)nc(C)n2)C1 (stereo not given),31.98
12,O=C(Nc1nc2c(s1)CN(S(=O)(=O)C1CC1)CC2)Nc1ccccc1F,47.9
13,COCC(=O)N1CCN(C(=O)CCc2ccsc2)CC1,67.28
14,O=C(NC1CC1)c1cc(Cl)ccc1-n1cnnn1,-14
15,CCS(=O)(=O)N1C[C@H]2CN(c3cnn(C)c3)C(=O)[C@H]2C1,-33.15
16,COC(=O)N1CC[C@@]2(C1)[C@H](OC)CN(c1ccccc1)S2(=O)=O,22.01
17,COc1ccccc1C(=O)N1CCN(C(=O)CCn2ccnc2)CC1,51.4
18,Cc1nc(CN(C)C2CCN(Cc3ccc4ccccc4n3)C2)no1 (stereo not given),55.7
19,CN(CCCNS(=O)(=O)N1CCC2(CC1)OCCO2)c1ccccc1,0.12
20,CCCn1cc(-c2cc(-c3ccoc3)c(C#N)c(N)n2)c(C)n1,61.28
21,CCc1nsc(NC2CCOC3(CCCC3)C2)n1 (stereo not given),-9.6
22,CC(C)NC1CCc2[nH]c(=O)ccc2C1 (stereo not given),-13.79
23,Cn1ccnc1C(O)c1ccccc1N1CCN(Cc2ccsc2)CC1 (stereo not given),-16.2
24,Cc1cc(NC(=O)Cn2cc(C#N)c(=O)c3cc(Br)ccc32)no1,3.43
25,Cc1cc(C)n(C2CN(CC(O)c3cc(F)ccc3F)C2)n1 (stereo not given),53.98
26,Cc1ccc(C2COCCN2C(=O)c2ccc(N(C)C)cc2)o1 (stereo not given),30.73
27,Cc1ccc2c(c1)C1(CCNCC1)CN2C(=O)CN(C)C,15.58

row,Compound,INHIBITION [%]
1,COc1ccc(C[C@H]2CN(C(=O)c3cnoc3)CC[C@@H]2OC)cc1,-36.05
2,O=C(NCCN1CCCC1)Nc1cc(C(=O)N2CCOCC2)ccc1Cl,19.81
3,O=C(c1ccnc(-n2ccnc2)c1)N1CCCC(n2cccn2)C1 (stereo not given),-58.05
4,Cc1ncsc1C(=O)N1CCN(Cc2ccccc2)CC1C (stereo not given),-12.06
5,CC(C)Cc1nc(CO)n(-c2ccc3c(c2)OCCO3)n1,31.8
6,CCCn1ccc2cc(NC(=O)NCCn3cnnc3CC)ccc21,12.58
7,Cc1c(C)c(C)c2[nH]c(-c3cn(C4CCNCC4)nn3)nc2c1C,52.66
8,CC(C)c1cc(N[C@@H](CO)C(N)=O)n2nccc2n1,50.42
9,COc1ccc(CNCc2ccnc(N3CCCCC3)c2)cc1OC,30.91
10,CN(C)CCN1CCc2ncc(CN(C)Cc3ccco3)n2CC1,52.05
11,O=C(Cn1cccnc1=O)NCc1cccnc1OCC(F)(F)F,3.95
12,CC(C)c1nn(C)c(N(C)C)c1CNCc1ccc2c(c1)OCCO2,66.2
13,O=C(c1ccc(F)cc1)N1CCC2(CCCN2CC2CC2)CC1,-38.96
14,O=C(NCCNc1ncccn1)NCc1cccc(OC(F)F)c1,-35.22
15,NCc1cnc(Nc2ccccc2)nc1,16.87
16,CCN(Cc1cc(=O)n2cc(Br)ccc2n1)C1CC1,-15.9
17,COCc1nnc(C(=O)N2CC(N3CCCCC3)C2)o1,-13.03
18,CCc1noc(CS(=O)(=O)C(C)c2nc(C3CC3)no2)n1 (stereo not given),57.16
19,CCOc1cc(CN(C)CC(=O)O)ccc1OC(F)F,78.96
20,NC(=O)c1ccc(CNC(=O)Nc2cn[nH]c2)cc1,26.06
21,O=C(CN1CCCC1)N1CCCC(CNS(=O)(=O)Cc2ccccc2)C1 (stereo not given),-4.77
22,Cc1cc(S(=O)(=O)N2CCCN3CCCC3C2)ccc1F (stereo not given),6.07
23,COCCNC(=O)C(C)n1nc(-c2ccc(C)o2)cc(N)c1=O (stereo not given),-21.09
24,O=C(Cc1ccsc1)NCCc1ccoc1,42.8
25,COc1ccccc1C(=O)N(C)Cc1nnc2ccccn12,40.82
26,CN(C(=O)C1CCN(Cc2cnc3ccccn23)CC1)c1ccccc1,4.07
27,CNC(=O)CCS(=O)(=O)Cc1cc(Cl)c2c(c1)OCCCO2,19

row,Compound,INHIBITION [%]
1,CC1(C)CN(C(=O)c2ncc(F)cc2F)CCC1(O)CN1CCOCC1 (stereo not given),31.97
2,N[C@H]1CN(C(=O)Cc2ccc(CO)cc2)C[C@@H]1C1CC1,39.97
3,O=C1CC(NS(=O)(=O)c2ccc(Br)cc2)CN1 (stereo not given),27.9
4,CN(C)CCN1CCN(C(=O)c2ccn(C)c(=O)c2)CC1,5.59
5,Cc1nnc2n1CCN(Cc1nc(-c3ccoc3)no1)C2,-25.13
6,Cc1cnc(N2CC[C@@H]3O[C@@H](COCc4ccccn4)CC[C@@H]32)nc1,-7.26
7,CN(Cc1nc(C2CC2)no1)C1CCS(=O)(=O)C1 (stereo not given),31.27
8,c1cncc(-c2noc(CN3CCOC(Cn4cccn4)C3)n2)c1 (stereo not given),-0.12
9,Cc1n[nH]c(C)c1CNC(=O)CSCc1ccccc1Cl,37.77
10,CCOCCNC1(c2ccc(Cl)cc2)CCOCC1,32.26
11,CCCC(NC(=O)NCc1cccc(N(C)C)n1)c1ccccn1 (stereo not given),-40.08
12,CCn1ccnc1CN1CCN(CC(O)CN2CCOCC2)CC1 (stereo not given),38.68
13,CN(C)C(=O)N1CC[C@@H](O)[C@@H]1Cc1cnn(C)c1,12.88
14,OCCOCc1n[nH]c2c1CN(Cc1ccco1)C2,8.99
15,CCc1cc(NC(=O)C(c2cccc(F)c2)N2CCOCC2)[nH]n1 (stereo not given),35.36
16,O=C(NCc1cc[nH]n1)N1CCCC(N2CCCC2)C1 (stereo not given),51.94
17,CCc1cnc(CN(C)C2CCN(CCc3cccs3)C2)o1 (stereo not given),66.97
18,Cc1cnn(CCC(=O)N2CCCN(c3ccccc3C#N)CC2)c1,-43.47
19,OC(COCc1ccccc1)CSc1nnc2ccccn12 (stereo not given),2.9
20,Cc1cccc(CN2CCc3[nH]nc(C(=O)N(C)C)c3C2)n1,-25.31
21,COc1ccc(N2CCN(CC[C@H](O)c3ccccc3)CC2=O)cc1,17.28
22,CN(Cc1noc(C2CC2)n1)C1CCN(Cc2nc(C3CC3)no2)C1 (stereo not given),27.89
23,O=C(c1ccncc1)N1CCCC1C1CCN(Cc2ccccc2)CC1 (stereo not given),45.82
24,CN1CCCC1CCn1ccnc1-c1ccc2ccccc2n1 (stereo not given),5.55
